Test results: PubChem BioAssay AID1159580 (chemical genetic matrix, 2015)
Out of some 5,500 compounds screened, about 2,000 (36%) were called active. Inconclusive results (about 18%) are left out. Cut-off read from the data, not from the text of the source: active = normalized growth mostly below about 0.91 (no sharp cut-off); inconclusive = no clear call, values can overlap the other calls; inactive = mostly above about 0.92. The list shows a part of the results.

Assay: chemical genetic growth profiling, strain panel (AID 1159580);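 note: tested at 20 µM; growth read once vehicle control cultures reached saturation at 30 °C; 1 = growth at the plate median or of vehicle wells; lower values mean less growth of the strain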
Details: S. cerevisiae deletion strains, growth OD

Measured: normalized growth

O=C(O)c1cc(=O)cc(C(=O)O)[nH]1
inactive: locus YAL040C, strain CLN3, stronger effect = lower value 1.02 | locus YCL061C, strain MRC1 (second series), stronger effect = lower value 1.01 | locus YER002W, strain NOP16, stronger effect = lower value 1.04 | locus YMR263W, strain SAP30, stronger effect = lower value 0.998 | locus YMR307W, strain GAS1, stronger effect = lower value 1.01 | locus YNL175C, strain NOP13, stronger effect = lower value 0.999 | locus YNL197C, strain WHI3, stronger effect = lower value 1.03 | locus YNL224C, strain SQS1, stronger effect = lower value 1.01 | locus YOR083W, strain WHI5 (second series), stronger effect = lower value 1.02 | locus YPL055C, strain LGE1, stronger effect = lower value 1.01
